The text below walks through data of PubChem BioAssay AID652162 (Broad Institute, 2013).

The whole screen tested about 350,000 compounds, of which about 840 (0.24%) were called active. This is one part of a sample in which actives are shown more often than they occur. Rule as the data show it: active = inhibition above about 10%; inactive = the rest.

For the assay, the target named is Toxin B (Clostridioides difficile) (UniProt P18177). Nature of the assay: TcdB glycohydrolase inhibitors, primary screen, biochemical, single point, plate reader (AID 652162). Conditions: TcdB glycohydrolase enzymatic assay, at 9.99 µM, active compounds read high.
Sequence of Toxin B (Clostridioides difficile) (P18177 whole entry, looked up): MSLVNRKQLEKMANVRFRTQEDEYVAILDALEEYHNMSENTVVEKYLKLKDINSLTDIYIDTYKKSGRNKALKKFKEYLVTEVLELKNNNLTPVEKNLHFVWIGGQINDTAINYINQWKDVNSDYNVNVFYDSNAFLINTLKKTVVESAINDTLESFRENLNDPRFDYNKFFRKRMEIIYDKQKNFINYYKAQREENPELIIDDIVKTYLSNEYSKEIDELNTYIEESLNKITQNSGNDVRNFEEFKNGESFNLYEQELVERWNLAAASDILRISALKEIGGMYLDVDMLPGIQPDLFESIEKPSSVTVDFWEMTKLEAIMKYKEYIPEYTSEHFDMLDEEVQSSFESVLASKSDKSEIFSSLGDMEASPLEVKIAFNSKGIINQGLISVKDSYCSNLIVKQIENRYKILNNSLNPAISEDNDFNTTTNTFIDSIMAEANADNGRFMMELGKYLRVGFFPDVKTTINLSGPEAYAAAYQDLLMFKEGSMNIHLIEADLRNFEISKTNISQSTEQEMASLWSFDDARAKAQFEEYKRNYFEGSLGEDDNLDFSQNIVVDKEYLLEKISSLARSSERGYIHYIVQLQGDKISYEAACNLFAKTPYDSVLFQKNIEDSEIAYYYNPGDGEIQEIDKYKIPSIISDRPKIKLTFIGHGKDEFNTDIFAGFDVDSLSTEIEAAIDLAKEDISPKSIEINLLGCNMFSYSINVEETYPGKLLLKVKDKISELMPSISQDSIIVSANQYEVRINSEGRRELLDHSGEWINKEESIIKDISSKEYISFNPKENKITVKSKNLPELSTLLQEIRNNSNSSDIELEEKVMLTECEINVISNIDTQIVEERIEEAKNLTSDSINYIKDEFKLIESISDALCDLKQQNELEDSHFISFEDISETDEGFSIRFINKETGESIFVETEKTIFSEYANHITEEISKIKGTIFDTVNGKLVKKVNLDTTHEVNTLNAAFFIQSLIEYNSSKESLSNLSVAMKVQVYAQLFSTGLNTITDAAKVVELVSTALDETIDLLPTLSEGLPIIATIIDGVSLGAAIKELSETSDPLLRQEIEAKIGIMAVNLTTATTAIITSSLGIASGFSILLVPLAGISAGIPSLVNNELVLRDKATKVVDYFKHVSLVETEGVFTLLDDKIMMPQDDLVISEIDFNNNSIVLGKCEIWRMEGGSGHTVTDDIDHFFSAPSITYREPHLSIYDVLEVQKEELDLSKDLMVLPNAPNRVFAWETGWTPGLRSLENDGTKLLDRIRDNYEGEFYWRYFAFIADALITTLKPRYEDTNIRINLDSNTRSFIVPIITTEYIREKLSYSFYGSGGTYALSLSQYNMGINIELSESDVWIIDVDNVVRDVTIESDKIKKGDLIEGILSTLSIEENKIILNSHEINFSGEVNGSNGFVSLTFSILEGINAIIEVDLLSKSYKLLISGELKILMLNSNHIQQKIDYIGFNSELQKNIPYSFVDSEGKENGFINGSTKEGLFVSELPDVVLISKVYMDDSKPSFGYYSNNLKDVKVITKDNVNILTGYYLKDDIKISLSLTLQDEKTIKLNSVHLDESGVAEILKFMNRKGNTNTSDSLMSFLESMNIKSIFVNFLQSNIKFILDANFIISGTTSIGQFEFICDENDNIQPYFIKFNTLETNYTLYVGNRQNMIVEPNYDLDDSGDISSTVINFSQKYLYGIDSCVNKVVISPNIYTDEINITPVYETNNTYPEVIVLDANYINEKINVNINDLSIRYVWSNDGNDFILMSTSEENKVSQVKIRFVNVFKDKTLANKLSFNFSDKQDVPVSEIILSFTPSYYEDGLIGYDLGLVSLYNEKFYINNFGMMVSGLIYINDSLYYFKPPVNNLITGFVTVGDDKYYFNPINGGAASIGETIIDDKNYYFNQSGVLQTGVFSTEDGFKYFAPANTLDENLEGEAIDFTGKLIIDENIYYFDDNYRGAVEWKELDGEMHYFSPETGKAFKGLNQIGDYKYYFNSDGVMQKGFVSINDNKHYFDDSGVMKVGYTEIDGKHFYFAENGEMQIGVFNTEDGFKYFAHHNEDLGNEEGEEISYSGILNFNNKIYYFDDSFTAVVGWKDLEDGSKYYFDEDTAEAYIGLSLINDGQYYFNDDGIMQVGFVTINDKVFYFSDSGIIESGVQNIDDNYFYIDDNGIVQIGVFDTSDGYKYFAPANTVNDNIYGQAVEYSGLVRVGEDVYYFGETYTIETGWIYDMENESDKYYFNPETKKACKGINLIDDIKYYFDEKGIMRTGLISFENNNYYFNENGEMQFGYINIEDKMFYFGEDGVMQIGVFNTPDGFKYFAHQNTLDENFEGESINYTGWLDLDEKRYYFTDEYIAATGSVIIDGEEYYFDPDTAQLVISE
One may read the inhibition as the change of the read-out against control, counted positive when it falls. For the compound `CO[C@H]1CN(C)C(=O)c2cc(NC(=O)c3cc(C)on3)ccc2OC[C@@H](C)N(C(C)=O)C[C@H]1C`, the inhibition was -0.186% (inactive).
With `C[C@H](CO)N1C[C@H](C)[C@H](CN(C)S(=O)(=O)c2ccccc2C#N)OCc2cn(nn2)CCCC1=O` the figure was -0.086% (inactive).
As for `COc1ccc(S(=O)(=O)N2CCCCC2)cc1C(=O)NC1CCS(=O)(=O)C1` (stereo not drawn), the inhibition was 0.566% (inactive).
With `C[C@@H]1CN([C@H](C)CO)C(=O)c2cc(NC(=O)Nc3cccc4ccccc34)ccc2O[C@H]1CN(C)C(=O)Nc1ccccc1` the figure was -0.695% (inactive); with `C[C@H](CO)N1C[C@H](C)[C@@H](CN(C)Cc2ccc(C(F)(F)F)cc2)Oc2ccc(NC(=O)CCC(F)(F)F)cc2C1=O`, 0.866% (inactive); with `O=C(c1ccncc1)N1CC(=O)N2[C@H](CO)[C@H](c3ccc(-c4ccccc4F)cc3)[C@@H]2C1`, -0.127% (inactive).
With `Cc1noc(C)c1NC(=O)N(C)C[C@@H]1OCCCC[C@H](C)Oc2ccc(NC(=O)NC3CCCCC3)cc2C(=O)N([C@H](C)CO)C[C@H]1C` the figure was 1.84% (inactive); with `Cc1ccc(NNC(=O)C2CCC2)cc1C`, 58.9% (active); with `COc1ccc2c3c(n(C)c2c1)[C@H](CO)N(C(=O)C1CCCC1)CC31CCN(C(=O)c2ccncc2)CC1`, 0.361% (inactive).
With `O=C(Nc1ccc(F)cc1)N[C@H]1CC[C@H](CCn2cc(-c3ccc(F)cc3)nn2)O[C@@H]1CO` the figure was -2.54% (inactive).
Take `Cc1ccc(-c2cnc3c(c2)C(=O)N([C@H](C)CO)C[C@@H](C)[C@H](CN(C)Cc2ccccc2C(=O)O)O3)cc1`: the inhibition was 0.061% (inactive).
With `C=CCC1=C/C(=C\c2c(N)n3nc(CC(=O)N4CCOCC4)sc3nc2=O)C=C(OC)C1=O` the figure was -3.86% (inactive).
Consider `COc1ccc(CN(C)C[C@H]2OCCCC[C@H](C)Oc3ccc(NC(=O)NC4CCCCC4)cc3C(=O)N([C@@H](C)CO)C[C@@H]2C)cc1`, for which the inhibition is 0.374% (inactive).
Turning to `CNC(=O)C[C@@H]1CC[C@@H]2[C@H](COC[C@H](O)CN2Cc2ccc(C(F)(F)F)cc2)O1`, the inhibition is -1.26% (inactive).
In the case of `O=C(c1cccc(F)c1)N1CC[C@@H]2[C@H](CO)Nc3ccc(-c4ccccc4)cc3[C@@H]21`, the inhibition was -1.25% (inactive).
With `COc1ccc(NC(=O)N(C)C[C@H]2Oc3c(NC(=O)C4CC4)cccc3C(=O)N([C@@H](C)CO)C[C@@H]2C)cc1` the figure was -0.546% (inactive); with `O=c1c([N+](=O)[O-])cccn1Cc1ccc(F)cc1Cl`, 38.4% (active).
Consider `CCOc1ccc(C(CC(=O)O)NC(=O)C23CC4CC(CC(C4)C2)C3)cc1OC` (stereo not drawn), for which the inhibition is 12.9% (active).
Regarding `CCC(=O)N(C)C[C@@H]1Oc2ncc(C#Cc3cccnc3)cc2C(=O)N([C@@H](C)CO)C[C@@H]1C`, the inhibition was 0.973% (inactive).
On to `COC(=O)[C@@H]1[C@@H](CO)[C@@H]2Cn3c(ccc(-c4ccc(OC)cc4)c3=O)[C@@H]2N1C`, for which the inhibition is -0.952% (inactive).
Regarding `C[C@@H]1CN([C@H](C)CO)C(=O)c2cc(NC(=O)NC3CCCCC3)ccc2O[C@@H](C)CCCCO[C@H]1CN(C)C(=O)Nc1ccccc1`, the inhibition is 0.722% (inactive).
With `COc1ccc(NC(=O)N(C)C[C@H]2Oc3cc(-c4ccncc4)ccc3S(=O)(=O)N([C@@H](C)CO)C[C@H]2C)cc1`, the inhibition was 0.138% (inactive).
With `CO[C@@H]1CC[C@@H]2CCOc3c(C#N)cccc3C(=O)N(C)C[C@@H](C)C(=O)N(C)C[C@@H]1O2` the figure was -0.159% (inactive); with `O=C(Nc1cccc(Cl)c1)N[C@@H]1CC[C@@H](CCNC(=O)C2CCOCC2)O[C@@H]1CO`, -0.908% (inactive).
With `CO[C@H]1CN(C)C(=O)c2cc(NS(=O)(=O)CC(F)(F)F)ccc2OC[C@H](C)N(C(=O)c2ccc3c(c2)OCO3)C[C@H]1C` the figure was 0.021% (inactive).
On to `O=C(COC(=O)c1cccc(Cl)c1)Nc1ccc2[nH]c(=O)[nH]c2c1`, for which the inhibition was -0.403% (inactive).
With `O=C(C1CCOCC1)N1CC2(C1)[C@H](c1ccccc1)[C@H](CO)N2Cc1ccc(Cl)cc1` the figure was -0.452% (inactive); with `COc1ccc(S(=O)(=O)Nc2ccc3c(c2)C(=O)N([C@H](C)CO)C[C@@H](C)[C@H](CN(C)C(=O)c2ccncc2)OCCCC[C@@H](C)O3)cc1`, 1.52% (inactive).
With `CCOc1ccc(C(CC(=O)O)n2cnnn2)cc1OC` (stereo not drawn) the figure was 1.46% (inactive); with `O=C(N/C(=C\c1ccc(O)cc1)C(=O)N1CCCCC1)c1ccccc1`, 14.3% (active).
In the case of `CNC[C@H]1Oc2cc(C#CC(C)(C)O)ccc2S(=O)(=O)N([C@@H](C)CO)C[C@@H]1C`, the inhibition was -0.494% (inactive).
With `O=C(COC(=O)c1cccnc1Cl)NC(=O)NC1CCCCC1` the figure was 1.25% (inactive).
For `O=C(NCC[C@H]1CC[C@@H](NS(=O)(=O)c2cccc(Cl)c2)[C@@H](CO)O1)c1cnccn1`, the inhibition is -2.69% (inactive).
For the compound `C[n+]1ccc(/C=C/c2c[nH]c3ccccc23)cc1`, the inhibition is 1.44% (inactive).
For the compound `COCC(=O)N1CC[C@@H]2[C@@H](CO)Nc3ccc(-c4ccc(C(=O)N(C)C)cc4)cc3[C@@H]21`, the inhibition was -1.67% (inactive).
With `Cc1cc(C(=O)Nc2ccc3c(c2)C(=O)N(C)[C@H]2CC[C@H](CC(=O)NCC(F)(F)F)O[C@@H]2CO3)no1` the figure was -0.366% (inactive); with `C[C@@H]1CN([C@@H](C)CO)C(=O)c2cc(C#CCN(C)C)cnc2O[C@H]1CN(C)S(=O)(=O)c1cn(C)cn1`, 1.29% (inactive).
The result for `O=C(NN=C1CCC(=NNC(=O)c2cccnc2)CC1)c1cccnc1` reads 54% (active); that for `COCC(=O)Nc1ccc2c(c1)C(=O)N(C)C[C@H](OC)[C@@H](C)CN(C(=O)c1cnccn1)[C@H](C)CO2`, 0.644% (inactive).
Turning to `C/C=C/c1ccc2c(c1)O[C@H](CN(C)Cc1cccc(F)c1)[C@H](C)CN([C@H](C)CO)S2(=O)=O`, the inhibition was 0.906% (inactive).
As for `COc1ccc(NC(=O)Nc2ccc3c(c2)C(=O)N([C@H](C)CO)C[C@H](C)[C@H](CN(C)C(=O)Nc2c(C)noc2C)OCCCC[C@@H](C)O3)cc1`, the inhibition was 0.188% (inactive).
For the compound `N#Cc1ccc(OCC(=O)NC(=O)NC2CCS(=O)(=O)C2)cc1` (stereo not drawn), the inhibition is -2.43% (inactive).
For `O=C(CCN1CCCCC1)N[C@H]1CC[C@H](CCNS(=O)(=O)c2ccc(F)cc2)O[C@@H]1CO`, the inhibition was 0.554% (inactive).
